Compounds without any hit were thinned out: in the full panel of roughly 79,000, 15% have a hit. The source made the active and inactive calls. Cut-off read from the data, not from the text of the source: active = growth inhibition above about 70%; inactive = the rest.
Tests used:
[1] = NCI Yeast Anticancer Drug Screen. Data for the rad50 strain (AID 155);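 note: 0% = growth of vehicle-only cultures of the same strain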; conditions: S. cerevisiae rad50 strain growth inhibition, active compounds read high
Summary of the method: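 A DNA repair-deficient yeast mutant serves as the test organism; compound-induced growth inhibition is calculated against vehicle-treated cells.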

[2] = NCI Yeast Anticancer Drug Screen. Data for the mec2-1 strain (AID 157); conditions: S. cerevisiae mec2-1 strain, active compounds read high
Summary of the method: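 Mutant yeast (mec2-1) grown with compound; growth inhibition relative to vehicle control reported.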

[3] = NCI Yeast Anticancer Drug Screen. Data for the sgs1 mgt1 strain (AID 161);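 note: 0% = growth of cultures given vehicle only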; conditions: S. cerevisiae sgs1 mgt1 strain, active compounds read high
Summary of the method: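 This yeast growth screen uses a strain with defined DNA-repair lesions; compound-treated growth is compared with vehicle-treated growth.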

[4] = NCI Yeast Anticancer Drug Screen. Data for the cln2 rad14 strain (AID 165);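 note: 0% = growth equal to vehicle treated cultures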; conditions: S. cerevisiae cln2 rad14 strain, active compounds read high
Summary of the method: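 Readout is yeast growth inhibition versus vehicle-treated controls, using a strain with cln2 and rad14 alterations exposed to compound.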

[5] = NCI Yeast Anticancer Drug Screen. Data for the bub3 strain (AID 167); conditions: S. cerevisiae bub3 mutant strain, active compounds read high
Summary of the method: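 Inhibition values come from growth of compound-treated mutant yeast normalised to vehicle-treated controls.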

[6] = NCI Yeast Anticancer Drug Screen. Data for the mlh1 rad18 strain (AID 175); conditions: S. cerevisiae mlh1 rad18 strain growth inhibition, active compounds read high
Summary of the method: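 Genetically defined yeast (DNA repair-deficient) exposed to compounds; growth inhibition determined relative to vehicle.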

[7] = at 5.0 µM (retest, dose inferred, filed as 0.5)
[8] = at 50.0 µM (retest, dose inferred, filed as 5.0)

Measured: growth inhibition

CN/N=C(\C)C(CN1CCCCC1)C(C1=C(O)c2ccccc2OC1)c1ccccc1 (stereo not given)
active: [3]; at 50.0 µM 78.7% | [6]; at 50.0 µM 72%
inactive: [1]; [7] 25% | [1]; [8] 25% | [1]; at 50.0 µM 69.8% | [2]; [7] 25% | [2]; [8] 25% | [2]; at 50.0 µM 57.6% | [3]; [7] 9% | [3]; [8] 9% | [4]; [7] -1% | [4]; [8] -1% | [4]; at 50.0 µM 66.7% | [5]; [7] 10% | [5]; [8] 10% | [5]; at 50.0 µM 67.7% | [6]; [7] 25% | [6]; [8] 25%

COC1=CC23C=CC1[C@@H](c1ccccc1)C2=C(C)C(=O)N3C(=O)NC1CCCCC1 (stereo not given in full)
inactive: [1]; [7] 21% | [1]; [8] 21% | [2]; [7] -4% | [2]; [8] -4% | [2]; at 50.0 µM 68.2% | [3]; [7] 1% | [3]; [8] 1% | [3]; at 50.0 µM 63.8% | [4]; [7] 5% | [4]; [8] 5% | [4]; at 50.0 µM 29.8% | [5]; [7] -8% | [5]; [8] -8% | [5]; at 50.0 µM 65% | [6]; [7] -4% | [6]; [8] -4% | [6]; at 50.0 µM 50.6%
active: [1]; at 50.0 µM 71.1%

COc1cc(C2C(C(=O)Nc3ccc(Cl)c(Cl)c3)=C(C)NC(C)=C2C(=O)Nc2ccc(Cl)c(Cl)c2)ccc1O
inactive: [1]; [7] 19% | [1]; [8] 19% | [2]; [7] -4% | [2]; [8] -4% | [3]; [7] 2% | [3]; [8] 2% | [4]; [7] 7% | [4]; [8] 7% | [5]; [7] 13% | [5]; [8] 13% | [6]; [7] 8% | [6]; [8] 8%
active: [1]; at 50.0 µM 91% | [2]; at 50.0 µM 90.6% | [3]; at 50.0 µM 88.7% | [4]; at 50.0 µM 88.8% | [5]; at 50.0 µM 91.2% | [6]; at 50.0 µM 89.5%

CCC1CCC2C3CC=C4CC(OC(C)=O)C(N)CC4(C)C3CCC12C (stereo not given)
inactive: [1]; [7] 6% | [2]; [7] 9% | [3]; [7] 4% | [4]; [7] 45% | [5]; [7] -5% | [6]; [7] 12%
active: [1]; [8] 96% | [1]; at 50.0 µM 93% | [2]; [8] 94% | [2]; at 50.0 µM 92.3% | [3]; [8] 93% | [3]; at 50.0 µM 89.2% | [4]; [8] 95% | [4]; at 50.0 µM 91.3% | [5]; [8] 95% | [5]; at 50.0 µM 85.6% | [6]; [8] 94% | [6]; at 50.0 µM 91.8%

COc1ccc(C=Nc2ccccc2O)cc1
inactive: [1]; [7] 26% | [1]; [8] 44% | [1]; at 50.0 µM 59.1% | [2]; [7] 15% | [2]; [8] 22% | [2]; at 50.0 µM 32.2% | [3]; [7] 11% | [3]; [8] 15% | [3]; at 50.0 µM 39.5% | [4]; [7] -2% | [4]; [8] 13% | [4]; at 50.0 µM -15.9% | [6]; [7] 38% | [6]; [8] 54% | [6]; at 50.0 µM 67.4%
active: [5]; [7] 81% | [5]; [8] 74% | [5]; at 50.0 µM 76.6%

O=C(OCc1ccccc1)N1N=NC2C1C1CC(OCc3ccccc3)(OCc3ccccc3)C2O1 (stereo not given)
inactive: [1]; [7] 18% | [1]; [8] 18% | [1]; at 50.0 µM 40.1% | [2]; [7] 2% | [2]; [8] 2% | [2]; at 50.0 µM -21.9% | [3]; [7] 18% | [3]; [8] 18% | [3]; at 50.0 µM -10.7% | [4]; [7] 4% | [4]; [8] 4% | [4]; at 50.0 µM 13.2% | [5]; [7] 6% | [5]; [8] 6% | [5]; at 50.0 µM 18% | [6]; [7] 18% | [6]; [8] 18% | [6]; at 50.0 µM -22.2%

CN=C(N)N/N=C(\C)c1ccc2c(ccc3ccccc32)c1
inactive: [1]; [7] 11% | [2]; [7] 14% | [3]; [7] 13% | [4]; [7] -3% | [5]; [7] 33% | [6]; [7] 35%
active: [1]; [8] 98% | [1]; at 50.0 µM 89.2% | [2]; [8] 99% | [2]; at 50.0 µM 91.2% | [3]; [8] 99% | [3]; at 50.0 µM 90.8% | [4]; [8] 98% | [4]; at 50.0 µM 91.3% | [5]; [8] 99% | [5]; at 50.0 µM 88.3% | [6]; [8] 97% | [6]; at 50.0 µM 91.7%

CC(=O)c1cc(I)c(O)c2ncccc12
inactive: [3]; [7] 29% | [4]; [7] 69% | [5]; [7] 28%
active: [1]; [7] 96% | [1]; [8] 99% | [1]; at 50.0 µM 90.3% | [2]; [7] 93% | [2]; [8] 99% | [2]; at 50.0 µM 92.5% | [3]; [8] 98% | [3]; at 50.0 µM 93% | [4]; [8] 96% | [4]; at 50.0 µM 88.8% | [5]; [8] 95% | [5]; at 50.0 µM 89.5% | [6]; [7] 100% | [6]; [8] 100% | [6]; at 50.0 µM 87.9%

Oc1ccc2ccccc2c1.[Cu+2]
active: [1]; at 50.0 µM 98% | [2]; at 50.0 µM 97.2% | [3]; at 50.0 µM 98.4% | [4]; at 50.0 µM 83.2% | [5]; at 50.0 µM 94% | [6]; at 50.0 µM 98%
inactive: [1]; [7] 1% | [1]; [8] 20% | [2]; [7] -1% | [2]; [8] 12% | [3]; [7] -2% | [3]; [8] 6% | [4]; [7] -4% | [4]; [8] 13% | [5]; [7] 2% | [5]; [8] 8% | [6]; [7] 0% | [6]; [8] 33%

CC(O)CCc1nc2ccccc2[nH]1 (stereo not given)
inactive: [1]; [7] 3% | [1]; [8] -4% | [1]; at 50.0 µM 17.3% | [2]; [7] 2% | [2]; [8] -3% | [2]; at 50.0 µM 3.15% | [3]; [7] -1% | [3]; [8] 0% | [3]; at 50.0 µM -1.3% | [4]; [7] 2% | [4]; [8] 27% | [4]; at 50.0 µM 57.2% | [5]; [7] 3% | [5]; [8] 6% | [5]; at 50.0 µM -6.65% | [6]; [7] 0% | [6]; [8] -8% | [6]; at 50.0 µM 11.7%

— PubChem BioAssay (NCI)
